Source: PubChem BioAssay
Most compounds without a hit are left out; they make up all but 21% or so of the library.
DT40 TDP1 CPT: qHTS for Inhibitors of human tyrosyl-DNA phosphodiesterase 1 (TDP1): qHTS in cells in presence of CPT; chicken DT40 Tdp1-/-;hTDP1 cells + 20 nM CPT, ATP luminescence, 48 h; Potency, µM (highest dose often 46.2 µM), hits mostly inhibitors; 420,000 tested, 12% active; further: nearly all actives have a fitted effect of over 55% in size
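Chicken DT40 Tdp1-/- cells stably complemented with human TDP1 were seeded at 400 cells/well in medium containing 20 nM camptothecin, exposed to pin-transferred compounds, and grown at 37 °C for at least 48 hr. Viability was read as ATP luminescence.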
TDP1 cell noCPT: qHTS for Inhibitors of human tyrosyl-DNA phosphodiesterase 1 (TDP1): qHTS in cells in absence of CPT | DT40 Tdp1-/- hTDP1 cells, no CPT, ATP luminescence, 48 h | Potency, µM (top dose mostly 46.2 µM), hits mostly inhibitors | 420,000 tested, 15% active | AID 686978, 2013; further: nearly all actives have a fitted effect of over 55% in size
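Chicken DT40 Tdp1-/- cells complemented with human TDP1, screened without camptothecin (DMSO vehicle only), 400 cells/well. Compounds pin-transferred, cells incubated at 37 °C for at least 48 hr. Growth read as ATP-dependent luminescence (CellTiter-Glo, 30 min at RT).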
ELG1 DNA repair: qHTS screen for small molecules that inhibit ELG1-dependent DNA repair in human embryonic kidney (HEK293T) cells expressing luciferase-tagged ELG1; HEK293T ELG1-luciferase reporter, luminescence, 16 h; DNA damage induced by 5-fluorouridine; Potency, µM (titrated, usually from 46.1 µM), hits mostly inhibitors; 330,000 tested, 2.3% active; AID 504467, 2011; further: nearly all actives have a fitted effect of over 55% in size
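Step one: seed 2,000 cells per well. Step two: pin-transfer compound or DMSO alongside 5-fluorouridine. Step three: incubate 16 hr, 37 °C, 5% CO2. Step four: add ONE-Glo, wait 30 min, read luminescence.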
VP16 counter: VP16 counterscreen qHTS for inhibitors of ROR gamma transcriptional activity | Drosophila S2 Gal4-VP16 UAS-luciferase, luminescence, 20 h | Potency, µM (top dose mostly 53.6 µM), actives largely listed as inhibitors | 310,000 tested, 3.5% active;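 further: Gal4-VP16 expression switched on by copper sulfate through the metallothionein promoter; nearly all actives have a fitted effect of over 50% in size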
IL-1B inflam inh: qHTS for Inhibitors of Inflammasome Signaling: IL-1-beta AlphaLISA Primary Screen; THP-1 LPS/ATP IL-1B secretion, AlphaLISA, 16 h; active compounds read low; activity change, % at 57.5 µM; 360,000 tested, 4.7% active; in the data active means activity change below about -50%; inconclusive means mostly about -30% to -49%
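THP-1 cells pretreated 1 hr with compounds (up to 57.5 uM final), then stimulated with LPS (250 ng/mL final) plus ATP (1.25 mM final); secreted IL-1B measured by AlphaLISA after 16 hr, decreased signal indicating inhibition.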
RORg inh: qHTS for inhibitors of ROR gamma transcriptional activity. Nuclear receptor ROR-gamma (Mus musculus), P51450. Drosophila S2 Gal4-RORgamma UAS-luciferase reporter, 20 h. 310,000 tested, 5.4% active. Potency, µM (highest dose often 53.6 µM), usual class: inhibitors; further: nearly all actives have a fitted effect of over 60% in size
Target sequence (P51450 whole entry, looked up, the tested form may be a part): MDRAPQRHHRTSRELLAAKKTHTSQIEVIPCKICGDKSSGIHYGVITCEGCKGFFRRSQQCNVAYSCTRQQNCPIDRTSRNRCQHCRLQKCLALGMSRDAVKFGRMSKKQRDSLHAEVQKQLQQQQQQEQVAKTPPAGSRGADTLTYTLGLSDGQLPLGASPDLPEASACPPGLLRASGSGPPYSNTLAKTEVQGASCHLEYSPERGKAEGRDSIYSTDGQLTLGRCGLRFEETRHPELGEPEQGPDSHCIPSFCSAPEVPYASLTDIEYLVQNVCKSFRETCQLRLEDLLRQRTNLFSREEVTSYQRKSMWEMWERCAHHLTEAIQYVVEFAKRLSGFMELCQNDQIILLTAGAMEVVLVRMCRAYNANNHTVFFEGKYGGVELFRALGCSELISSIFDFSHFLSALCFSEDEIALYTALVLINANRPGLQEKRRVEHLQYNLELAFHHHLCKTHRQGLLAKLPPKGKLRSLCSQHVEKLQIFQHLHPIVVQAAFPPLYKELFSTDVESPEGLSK
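Schneider cells (Drosophila), stable Gal4 DBD–ROR gamma + UAS-luc; 1 hr cmpd preincubation; Cu2+ induction 700 uM final; 20 hr ambient; luminescence.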
A number is an active result; n = inactive; u = inconclusive; x = no result given; [ ] = another dose, or the depositor's remark. Unless noted, the call rests on the fitted dose curve; in most records, active means well fitted curve in the direction sought with a large enough effect; inconclusive means small, poorly fitted or top-dose-only effect, or another doubt; inactive means no such curve, though single readings can be large; an effect the other way counts as inactive or inconclusive.

SMILES	DT40 TDP1 CPT	TDP1 cell noCPT	ELG1 DNA repair	VP16 counter	IL-1B inflam inh	RORg inh
COC(=O)C1=C(C)NC(C)=C(C(=O)OCC2CCCO2)C1c1ccc(Cl)c([N+](=O)[O-])c1 (stereo not drawn)	x	x	10.3µM	n	x	n
O=C(c1ccco1)N1N=C(c2ccc(Cl)cc2)CC1(O)C(F)(F)F (stereo not drawn)	u	u	n	5.6µM	u	u
COc1cc2nc(CN3CCN(S(=O)(=O)c4ccccc4)CC3)[nH]c(=O)c2cc1OC	n	n	u	x	n	x
CCc1nc(-c2cc(S(=O)(=O)N3CCN(c4ccc(F)cc4)CC3)ccc2OC)no1	n	n	x	x	x	x
O=C(NCc1ccco1)c1ccc2sc([C@@H]3O[C@H](CO)[C@H](O)[C@H](O)[C@H]3O)nc2c1	n	n	x	x	n	x
COc1ccc(-c2[nH]ncc2C=O)cc1OC	n	n	n	n	n	n
COC(=O)c1cccc(N2C(=O)C[C@](Sc3ccc(C)cc3)(C(=O)OC)[C@H]2c2ccccc2)c1	u	23.1µM	x	x	n	x
Cc1cccc(NCC(=O)NNC(=S)Nc2ccccc2)c1	n	n	n	u	n	11µM
COc1ccc(S(=O)(=O)N(C(C)=O)c2ccc(OC(C)=O)c3ccccc23)cc1[N+](=O)[O-]	3.26µM	3.66µM	14.6µM	u	n	u
OC(c1ccc(F)c(F)c1)c1ncc(-c2cccc(C(F)(F)F)c2)[nH]1 (stereo not drawn)	u	16µM	x	x	n	x
CCOc1cc(/C=N/NC(=O)Cc2ccc(C(F)(F)F)cc2[N+](=O)[O-])c(Br)cc1OC	u	u	n	u	n	n
COC[C@@H](O)[C@@H](OC)[C@H](OC)[C@H](Cc1c(OC)cc(OC)cc1OC)OC	x	x	x	n	x	n
OCc1cn(-c2ccccc2)nc1-c1ccc2c(c1)OCCO2	u	23.1µM	u	n	n	u
Cc1ccccc1NS(=O)(=O)c1cccc2nonc12	n	n	n	n	n	n
Cc1ccc(N(CC(=O)NCCc2ccccc2)S(=O)(=O)N(C)C)cc1	n	u	x	x	x	x
O=C1[C@@H](c2ccccc2)CC[C@@H]2C=CC[C@H]3CCN1[C@@H]32	u	16µM	x	x	n	x
COc1ccc(C(=O)NCCn2cc(SCc3cccc(F)c3)c3ccccc32)cc1OC	9.2µM	4.6µM	x	x	x	x
NC(=O)CC(NC(=O)Cc1ccc(Br)cc1)c1ccc(NCCOc2ccccc2)c([N+](=O)[O-])c1 (stereo not drawn)	n	n	n	n	n	u
CC(=O)NC(C(=O)O)C(C)(C)SN=O (stereo not drawn)	n	n	x	n	x	n
COc1ccc(-c2cc(C(F)(F)F)nc(SCC(=O)NCCc3ccccc3)n2)cc1	n	u	x	x	x	x
COC(=O)[C@@]1(C)[C@H]2C(=O)N(Cc3ccccc3)C(=O)[C@H]2[C@H]2CN=C(SCC(=O)c3ccccc3)N21	u	u	u	x	n	x
Cc1ccc(CNC(=O)c2cc3c(=O)n4ccccc4nc3n(Cc3ccco3)c2=N)cc1	13µM	15µM	n	2.8µM	-94	3.2µM
CCn1c(C(=O)N2CCCC(C(=O)NCCCc3ccccc3)C2)cc2sccc21 (stereo not drawn)	20.6µM	u	20.6µM	11.2µM	u	u
CC(C)c1ccc(NS(=O)(=O)c2cccc3cccnc23)cc1	n	n	n	n	u	n
CCC(=O)N1CCc2cc(S(=O)(=O)NC(Cc3ccccc3)C(=O)Nc3ccccc3C)ccc21 (stereo not drawn)	n	n	x	x	x	x
SMILES	DT40 TDP1 CPT	TDP1 cell noCPT	ELG1 DNA repair	VP16 counter	IL-1B inflam inh	RORg inh
CN=C1CC(SC)=C1c1ccc(C)cc1	16µM	21µM	n	n	n	n
CC(/C=C1\SC(=S)N(CC(=O)N2CCN(c3ccccc3)CC2)C1=O)=C\c1ccccc1	21µM	21µM	n	n	n	n
Cc1cccc2cc(CN(Cc3ccccc3)C(=S)NCCCN(C)C)c(=O)[nH]c12	u	u	n	n	-84.5	n
CCc1ccc2oc(C(=O)NCCc3ccc(S(N)(=O)=O)cc3)cc(=O)c2c1	n	n	n	n	n	n
CCOC(=O)C1=C(Cn2cnc3ccccc32)NC(=O)NC1c1cc(C)ccc1C (stereo not drawn)	25.9µM	23.1µM	n	n	n	n
CNS(=O)(=O)c1cn(CC(=O)Nc2ccc(C)c(N(C)C)c2)cc1S(=O)(=O)NC	n	n	x	x	x	x
O=C(COc1ccc(Br)cc1Cl)NC(=O)Nc1ccc2c(c1)OCCO2	n	n	u	n	n	n
CNc1nc(Cl)nc2c1ncn2-c1ccccc1	n	n	x	x	n	x
Cc1ccc(-n2c(=O)c3ccc(C(=O)NCc4ccco4)cc3n(Cc3ccc(Cl)cc3)c2=O)cc1	18µM	6.5µM	x	x	x	x
Cc1cccnc1NC(=S)Nc1ccc(F)cc1F	n	n	u	u	n	6.3µM
CCSc1nnc(-c2c[nH]c3ccccc23)o1	n	n	u	n	n	n
CCOC(=O)[C@]12CCC=C1N(Cc1ccc(Cl)cc1Cl)C(=O)[C@H](CC(=O)N1CCSCC1)C2	23µM	16µM	x	x	n	x
C=C1C(=O)C=C[C@]2(C)C[C@@H]3OC(=O)[C@](C)(O)[C@H]3C[C@@H]12	1.8µM	1.3µM	u	u	-110	u
Cn1c(O)c(N=NC(=O)c2cc(-c3cccs3)nc3ccccc23)c2ccccc21	u	u	14.6µM	n	n	u
Nc1c(C(=O)Nc2ccccc2Cl)nnn1-c1ccc2c(c1)OCCO2	u	u	u	u	n	0.0562µM
Cc1ccc(/C=N/NC(=O)c2nnn(-c3nonc3N)c2CNc2ccccc2)cc1	u	u	n	n	n	n
O=C(NC(c1ccc(Cl)cc1)c1cccnc1)C1CCN(CCOc2ccc(Cl)cc2Cl)CC1 (stereo not drawn)	u	u	x	x	n	x
Cc1cccc(C(=O)N2CC3(C)CC2CC(C)(C)C3)c1 (stereo not drawn)	21µM	23µM	n	n	n	n
CCC/C(O)=C1\C(=O)CC(c2ccccc2)CC1=NCCc1c(C)[nH]c2ccc(C)cc12 (stereo not drawn)	18µM	u	u	n	n	n
COCCNC(=O)CCn1c(=O)c2cc(OC)c(OC)cc2n(CC(=O)Nc2ccccc2OC)c1=O	n	n	x	x	x	x
CCOC(=O)CS(=O)(=O)c1ccccc1	n	n	n	n	u	n
COC(=O)[C@@]12C[C@@H](CC(=O)NCC3CCCCC3)C(=O)N(Cc3ccco3)C1=CCC(C)(C)C2	u	u	x	x	n	x
